Measured values taken from PubChem BioAssay AID1159580 (chemical genetic matrix, 2015).
Values joined by “and” are separate entries in the source; they are usually repeats but may differ in a detail not shown here. Equal entries are not always repeated. In all, about 5,500 compounds went through this assay and about 2,000 (36%) were called active. About 18% were inconclusive and are not listed. Rule as the data show it: active = normalized growth mostly below about 0.91 (no sharp cut-off); inconclusive = no clear call, values can overlap the other calls; inactive = mostly above about 0.92. Some of the results follow.

Test: chemical genetic growth profiling, strain panel (AID 1159580);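 also: tested at 20 µM; growth read once vehicle control cultures reached saturation at 30 °C; 1 = growth at the plate median or of vehicle wells; lower values mean less growth of the strain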
Conditions: S. cerevisiae deletion strains, growth OD

Measured: normalized growth

CCCCCCCCCc1ccc(O)cc1
active: locus YAL013W, strain DEP1, hits give low values 0.118 | locus YAL021C, strain ccr4, hits give low values 0.0845 | locus YAL026C, strain drs2, hits give low values 0.0626 | locus YAL030W, strain snc1, hits give low values 0.0571 | locus YBL061C, strain skt5, hits give low values 0.0594 | locus YBR009C, strain hhf1, hits give low values 0.0563 | locus YBR021W, strain FUR4, hits give low values 0.215 | locus YBR023C, strain chs3, hits give low values 0.0626 | locus YBR171W, strain sec66, hits give low values 0.0781 | locus YBR229C, strain ROT2, hits give low values 0.144 | locus YBR231C, strain swc5, hits give low values 0.0635 | locus YBR279W, strain paf1, hits give low values 0.066 | locus YCL011C, strain gbp2, hits give low values 0.0546 | locus YCL016C, strain dcc1, hits give low values 0.0648 | locus YCL029C, strain bik1, hits give low values 0.617 | locus YCL061C, strain MRC1, hits give low values 0.0666 | locus YCL069W, strain vba3, hits give low values 0.0655 | locus YCR088W, strain abp1, hits give low values 0.0637 | locus YDL005C, strain med2, hits give low values 0.0719 | locus YDL035C, strain GPR1, hits give low values 0.0859 | locus YDL040C, strain nat1, hits give low values 0.0822 | locus YDL074C, strain BRE1, hits give low values 0.0981 | locus YDL101C, strain DUN1, hits give low values 0.1 | locus YDL134C, strain PPH21, hits give low values 0.0971 | locus YDL192W, strain arf1, hits give low values 0.411 | locus YDR001C, strain nth1, hits give low values 0.0685 | locus YDR069C, strain doa4, hits give low values 0.115 | locus YDR101C, strain arx1, hits give low values 0.721 | locus YDR137W, strain rgp1, hits give low values 0.101 | locus YDR150W, strain NUM1, hits give low values 0.529 | locus YDR159W, strain sac3, hits give low values 0.0748 | locus YDR162C, strain NBP2, hits give low values 0.102 | locus YDR195W, strain ref2 0.0909 | locus YDR297W, strain sur2, hits give low values 0.0579 | locus YDR318W, strain mcm21, hits give low values 0.58 | locus YDR334W, strain swr1, hits give low values 0.0683 | locus YDR335W, strain msn5, hits give low values 0.06 | locus YDR388W, hits give low values 0.678 | locus YDR392W, strain spt3, hits give low values 0.0671 | locus YDR502C, strain sam2, hits give low values 0.8 | locus YEL003W, strain gim4, hits give low values 0.0581 | locus YEL037C, strain rad23, hits give low values 0.0885 | locus YEL061C, strain CIN8 (second series), hits give low values 0.059 | locus YEL061C, strain CIN8, hits give low values 0.131 | locus YER015W, strain faa2, hits give low values 0.0639 | locus YER016W, strain bim1, hits give low values 0.0583 | locus YER110C, hits give low values 0.603 | locus YER111C, strain swi4, hits give low values 0.0713 | locus YER155C, strain BEM2 (second series), hits give low values 0.504 | locus YER155C, strain BEM2, hits give low values 0.101 | locus YER167W, strain BCK2, hits give low values 0.117 | locus YFR010W, strain ubp6, hits give low values 0.0798 | locus YGL078C, strain dbp3, hits give low values 0.885 | locus YGL086W, strain mad1, hits give low values 0.697 | locus YGL167C, strain pmr1, hits give low values 0.0729 | locus YGL173C, strain kem1, hits give low values 0.0956 | locus YGL227W, strain vid30, hits give low values 0.0725 | locus YGL240W, strain doc1, hits give low values 0.157 | locus YGL248W, strain PDE1, hits give low values 0.181 | locus YGL253W, strain hxk2, hits give low values 0.0662 | locus YGR078C, strain PAC10, hits give low values 0.174 | locus YGR135W, strain pre9, hits give low values 0.842 | locus YGR229C, strain SMI1, hits give low values 0.0784 | locus YGR252W, strain gcn5, hits give low values 0.518 | locus YHR013C, strain ard1, hits give low values 0.102 | locus YHR027C, strain rpn1, hits give low values 0.0645 | locus YHR030C, strain SLT2, hits give low values 0.0665 and 0.09 | locus YHR079C, strain IRE1 (second series), hits give low values 0.488 | locus YHR079C, strain IRE1, hits give low values 0.107 | locus YHR094C, strain hxt1, hits give low values 0.87 | locus YHR129C, strain ARP1, hits give low values 0.173 | locus YHR142W, strain chs7, hits give low values 0.064 | locus YHR200W, strain rpn10, hits give low values 0.577 | locus YIL066C, strain RNR3, hits give low values 0.116 | locus YIL073C, strain SPO22, hits give low values 0.182 | locus YIL125W, strain kgd1, hits give low values 0.405 | locus YIR030C, strain dcg1, hits give low values 0.762 | locus YJL092W, strain hpr5, hits give low values 0.0838 | locus YJL095W, strain BCK1 (second series), hits give low values 0.0552 | locus YJL095W, strain BCK1, hits give low values 0.0671 and 0.102 | locus YJL115W, strain asf1, hits give low values 0.113 | locus YJL129C, strain trk1, hits give low values 0.0774 | locus YJL134W, strain LCB3, hits give low values 0.308 | locus YJL154C, strain vps35, hits give low values 0.0618 | locus YJL164C, strain tpk1, hits give low values 0.0542 | locus YJL166W, strain qcr8, hits give low values 0.057 | locus YJL187C, strain SWE1 (second series), hits give low values 0.193 | locus YJL187C, strain SWE1, hits give low values 0.06 | locus YJR043C, strain POL32, hits give low values 0.107 | locus YJR066W, strain TOR1, hits give low values -0.000468
inactive: locus YDL185W, strain tfp1, hits give low values 0.929 | locus YJL168C, strain set2, hits give low values 0.992
